Source: article PMC4552634, “A New Set of Chemical Starting Points with Plasmodium falciparum Transmission-Blocking Potential for Antimalarial Drug Discovery” (PLoS ONE, 2015)
Among all 13,000 compounds or so, about 3,200 (25%) showed an effect of 50% or more. This is one part of the list.

system: P. falciparum stage V gametocytes; parameters: BacTiter-Glo ATP luminescence viability of purified stage V gametocytes in 384-well plates, per cent inhibition versus DMSO; settings: 48 h, 5 µM; inhibitor

Compound	% Inhibition
Nc1nc(N)c2cc(NS(=O)(=O)c3ccc(-c4ccccc4)cc3)ccc2n1 [TCMDC-135430]	5.991%
C[C@H](Cc1ccc(OCCCCCOc2ccc(C[C@@H](C)NC[C@H](O)c3cccc(Cl)c3)cc2)cc1)NC[C@H](O)c1cccc(Cl)c1 [TCMDC-131563]	110.4%
COc1cc2nc(N3CCC(CNC(=O)c4ccc(-c5ccc(C(=O)N(C)C)cc5O)cc4)CC3)nc(N)c2cc1OC [TCMDC-138752]	72.56%
N#Cc1c(N)n(CCc2ccc(F)cc2)c2nc3ccccc3nc12 [TCMDC-125779]	44.22%
COc1ccc(-n2nc(C(=O)NCCC3=CCCCC3)c3ccccc3c2=O)cc1 [TCMDC-123609]	10.78%
COc1ccc(CN2CCCN(Cc3cccc(NC(=O)c4ccc(-c5ccccc5)cc4)c3)CC2)cc1 [TCMDC-141839]	80.31%
COc1ccc(CCNCCCCCCNCCc2ccc(Cl)c3ccccc23)cc1OC [TCMDC-131270]	116.7%
O=C(NCCN1CCOCC1)c1ccc(-c2ccc(CNCCCc3ccccc3)cc2)nc1 [TCMDC-134245]	16.29%
CN(C)CCCn1c(N)c(-c2nc3ccccc3[nH]2)c2nc(C#N)c(C#N)nc21 [TCMDC-123729]	113.1%
Cc1cc2nc(-c3ccc(C(=O)NCc4ccc(C(C)(C)C)cc4)cc3)[nH]c2cc1C [TCMDC-140433]	-24.96%
Cc1ccc(-n2[nH]c(C)c(N=Nc3cccc(-c4cccc(NC(=O)OC(C)(C)C)c4)c3O)c2=O)cc1C [TCMDC-141045]	81.95%
CCCC[C@@H](C(=O)NCc1ccccc1C(F)(F)F)N1C(=O)CCC1C(=O)Nc1ccc([N+](=O)[O-])cc1 (some centres unmarked) [TCMDC-141409]	20.34%
COc1ccc2ccccc2c1CCCCN1CCN(CC(c2ccc(F)cc2)N2CCN(C(C)C)CC2)CC1 (centres unmarked) [TCMDC-134847]	46.9%
O=C(Nc1cccc(CN2CCN(C(=O)c3cccc(F)c3)CC2)c1)c1cccs1 [TCMDC-136330]	79.41%
COc1ccc2nccc(N(C)CC3(O)CCC(NCc4ccc5c(n4)NC(=O)CS5)CC3)c2n1 (stereo not drawn) [TCMDC-134496]	10.91%
CN1CCN(c2ccnc3ccc(NC(=O)Nc4cccc5c(C#N)cccc45)cc23)CC1 [TCMDC-139344]	-1.771%
C=CCOC(=O)N1CCC(CNCc2cccc(-c3cccc(-c4nc5cc(F)ccc5[nH]4)c3)c2)C1.O=C(O)C(F)(F)F (stereo not drawn) [TCMDC-133045]	-22.96%
COc1cccc(C2(NC[C@@H](O)[C@H](Cc3ccccc3)NC(=O)c3ccccc3)CCCCC2)c1 [TCMDC-135740]	7.84%
CCN(c1ccccc1)S(=O)(=O)c1ccc(OC)c(NC(=O)c2cccc(C(F)(F)F)c2)c1 [TCMDC-125343]	14.96%
N=C(NCCCc1ccccc1)c1cccc(C(=N)NCCCc2ccccc2)n1 [TCMDC-137453]	100.2%
O=C(NCCCN1CCC(NC(=O)c2ccc(-c3cccnc3)cc2)CC1)c1ccc(Cl)c(Cl)c1 [TCMDC-133357]	16.57%
O=C(/C=C/c1ccc(Cl)c(Cl)c1)NCCCCCN1CCC(NC(=O)c2ccc3ccccc3c2)CC1 [TCMDC-135869]	-22.99%

Compound	% Inhibition
O=C(Nc1ccc(Cl)cc1C(=O)Nc1ccncc1)c1ccc(Cl)cc1Cl [TCMDC-125853]	59.79%
O=C(CNC(=O)c1ccc(O)cc1)Nc1ccc(-c2cccc(-c3nc4ccc(C(F)(F)F)cc4[nH]3)c2)cc1 [TCMDC-136817]	-15.92%
Oc1ccc2nc(N3CCNCC3)nc(NCCCc3ccccc3)c2c1 [TCMDC-138362]	-3.438%
Cc1ccc(Nc2nc(C)cc(NC3CC3)n2)cc1 [TCMDC-133469]	5.355%
COc1cc2nc(NCC3CCN(c4nc(N)c5cc(OC)c(OC)cc5n4)CC3)nc(N)c2cc1OC [TCMDC-138723]	112.2%
O=C(NCCCCN1CCC(c2nc3ccccc3s2)CC1)c1cc2ccccc2[nH]1 [TCMDC-132779]	6.014%
COc1ccc(Br)cc1C1C2C(=O)N(c3ccc(Br)cc3)C(=O)C2C2(C(=O)O)CC(OCc3ccccc3)CN12 (stereo not drawn) [TCMDC-139264]	14.59%
COc1ccc2ncc(C)c(CCN3CCC(NCc4ccc5c(n4)NC(=O)CS5)CC3)c2c1 [TCMDC-134648]	44.1%
COc1cc(CNCCCNc2cc(=O)c3ccccc3[nH]2)c2c(c1)C(C)CN2C(=O)OC(C)(C)C (centres unmarked) [TCMDC-140390]	-23.23%
COc1cc2nc(NCCCN3CCCCC3)nc(NCc3ccccc3)c2cc1OC [TCMDC-132012]	112.9%
O=C(CCc1cccnc1)Nc1cccc(-c2ccc(-c3nc4cc(C(F)(F)F)ccc4[nH]3)s2)c1 [TCMDC-132147]	0.1764%
CCC(C)OC(=O)C1=C(C)NC2=C(C(=O)CC(c3ccc(OC)c(OC)c3)C2)C1c1ccc(O)cc1 (centres unmarked) [TCMDC-125619]	13.43%
Cl.c1ccc2c(Nc3ccc(Oc4ccc(Nc5c6ccccc6nc6ccccc56)cc4)cc3)c3ccccc3nc2c1 [TCMDC-124284]	101.1%
O=C(Nc1ccc(Cl)c(C(F)(F)F)c1)N[C@H]1CCN(CCCCCNC(=O)C2CC2c2ccc(Cl)c(Cl)c2)C1 (some centres unmarked) [TCMDC-136274]	80.05%
Nc1nccc2ccc(-c3ccc(OCc4ccccc4)cc3)cc12 [TCMDC-133423]	12.93%
CC(C)C[C@H](NC(=O)c1cc2ccccc2s1)C(=O)N[C@H]1CCN(Cc2ccc(OC3CCN(C)C3)c(Cl)c2)C1 (some centres unmarked) [TCMDC-140293]	19.83%
Brc1ccc(Nc2nc3ccccc3nc2Nc2ccc(Br)cc2)cc1 [TCMDC-125776]	-38.43%
Cc1ccc2[nH]c3c(NCCCN4CCOCC4)ncnc3c2c1 [TCMDC-124068]	-37.8%
Nc1cccc(CNCc2cccc(-c3cccc(-c4nc5ccc(F)cc5[nH]4)c3)c2)c1 [TCMDC-132941]	-20.24%
O=S(=O)(Nc1ccc(-c2ccc(CN3CCCC3)cc2)cc1)c1cccc2cccnc12 [TCMDC-136475]	27.58%
CNC(=O)c1ccccc1Nc1nc(Nc2cccc(CS(C)(=O)=O)c2)ncc1C [TCMDC-133809]	64.95%
Cc1cccc2nc(-c3cccc(-c4cccc(CNCc5ccc(S(C)(=O)=O)cc5)c4)c3)[nH]c12.O=C(O)C(F)(F)F [TCMDC-132896]	-8.61%
